In PubChem BioAssay one finds composite z-score, z-score and composite Z-score data, which are given here for five molecules.

For test [1], the system named is Human papillomavirus type 1a protein E7 (residues 44-93). Description: small molecules binding HPV E7 44-93 – biochemical, small-molecule microarray, residues 44-93, 635 nm fluorescence, primary screen (AID 1108).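 Further: E7 fragment applied at 1 µg/mL in TBST for 1 h at 4 C; score combines spot fluorescence with its signal to noise ratio.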 Particulars: fluorescence 635 nm, higher = more signal.
Test [2] in a line: hepatitis C replication reporter changes, two-sided – Huh7 cells, luciferase reporter, HCV replication inhibitor project, primary screen (AID 1109).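 Further: huh7 hepatoma cells harbouring a luciferase neomycin HCV replicon reporter; luciferase luminescence as measure of HCV replicon replication; test concentration not given here.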 Particulars: Huh7 HCV replicon luciferase reporter, 48 h; higher = more signal. (A reporter such as luciferase makes a cellular process visible.)
Test [3] deals with Left-right determination factor 2 (Homo sapiens) (UniProt O00292). The experiment in a line: small molecules binding LEFTY2 protein – biochemical, small-molecule microarray, 635 nm fluorescence scan, primary screen (AID 1110). To be noted: higher = more signal.
Sequence of Left-right determination factor 2 (Homo sapiens) (O00292 whole entry, looked up): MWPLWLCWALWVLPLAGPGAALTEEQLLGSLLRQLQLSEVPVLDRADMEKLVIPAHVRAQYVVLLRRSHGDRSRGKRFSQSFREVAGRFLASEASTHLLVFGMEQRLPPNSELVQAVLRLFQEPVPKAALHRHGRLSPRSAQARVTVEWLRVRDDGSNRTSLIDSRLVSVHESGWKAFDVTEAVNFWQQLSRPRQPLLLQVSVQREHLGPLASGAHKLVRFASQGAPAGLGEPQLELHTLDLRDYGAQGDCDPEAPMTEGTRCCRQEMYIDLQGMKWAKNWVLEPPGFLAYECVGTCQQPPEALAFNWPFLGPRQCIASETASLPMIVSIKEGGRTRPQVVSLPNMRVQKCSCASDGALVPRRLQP
Test [4] addresses Calmodulin-1 (Homo sapiens) (UniProt P0DP23). Description: small molecules binding calmodulin-1 with EGTA – biochemical, small-molecule microarray, Cy5-labelled CALM1, profiling panel (AID 1111).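 Further: labelled calmodulin applied in Tris saline Tween buffer holding calcium plus EGTA and DTT.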 To be noted: Cy5-CALM1 binding fluorescence, higher = more signal.
Test [5] has the same target. Description: small molecules binding Ca-loaded calmodulin-1 – biochemical, small-molecule microarray, Cy5-labelled CALM1, plus calcium, artefact control for SMM control-protein annotation, profiling panel (AID 1112).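 Further: score merges spot fluorescence with signal to noise from triplicate slides.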 To be noted: Cy5-CALM1 binding fluorescence, higher = more signal.
Test [6] is described as follows: probe aWnt5a binding to arrayed compounds – biochemical, biotinylated probe, 635/667 nm fluorescence, primary screen (AID 1113).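 Further: score merges 667 nm fluorescence intensity with signal-to-noise per printed feature.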 To be noted: small-molecule microarray, higher = more signal.
Test [7] in a line: probe aShh binding to arrayed compounds – biochemical, biotinylated probe, 635/667 nm fluorescence, primary screen (AID 1114).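 Further: probe is biotin-labelled aShh protein from a stem cell growth factor screen; measures binding of labelled protein to compounds printed on the slide; score merges feature fluorescence at 667 nm with signal-to-noise.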 Particulars: small-molecule microarray, higher = more signal.
Test [8] can be described thus: probe aNog binding to arrayed compounds – biochemical, biotinylated probe, 635/667 nm fluorescence, primary screen (AID 1115).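 Further: probe is biotinylated aNog protein used at 0.15 µg/mL for 1 h at 4 C; z-score combines 667 nm fluorescence of each spot with its signal to noise.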 To be noted: small-molecule microarray, higher = more signal.
The target in test [9] is Torsin-1A-interacting protein 1 (Homo sapiens) (UniProt Q5JTV8). The experiment in a line: compound microarray binding of lysate hLAP1 – cell lysate, small-molecule microarray, COS7 lysate, 635/667 nm fluorescence, primary screen (AID 1116). To be noted: 635 nm fluorescence, higher = more signal.
Sequence of Torsin-1A-interacting protein 1 (Homo sapiens) (Q5JTV8 whole entry, looked up): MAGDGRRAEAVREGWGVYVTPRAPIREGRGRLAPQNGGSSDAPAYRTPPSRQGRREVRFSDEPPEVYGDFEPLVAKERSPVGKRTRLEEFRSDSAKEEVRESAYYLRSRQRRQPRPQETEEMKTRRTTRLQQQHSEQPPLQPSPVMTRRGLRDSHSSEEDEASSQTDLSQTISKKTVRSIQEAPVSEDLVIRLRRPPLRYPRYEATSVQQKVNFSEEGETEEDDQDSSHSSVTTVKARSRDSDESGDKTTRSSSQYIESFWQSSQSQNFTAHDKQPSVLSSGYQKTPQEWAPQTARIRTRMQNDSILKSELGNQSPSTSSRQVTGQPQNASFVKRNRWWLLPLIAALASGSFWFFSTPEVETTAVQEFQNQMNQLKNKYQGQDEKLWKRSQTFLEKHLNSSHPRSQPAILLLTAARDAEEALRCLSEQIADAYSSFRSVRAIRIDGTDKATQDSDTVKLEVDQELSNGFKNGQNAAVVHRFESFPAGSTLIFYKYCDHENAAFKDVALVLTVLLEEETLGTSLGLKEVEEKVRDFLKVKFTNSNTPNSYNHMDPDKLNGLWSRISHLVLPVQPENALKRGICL
The target of test [10] is Alpha-bungarotoxin (Bungarus multicinctus) (UniProt P60615). Description: compounds binding labelled alpha-BTX control protein – biochemical, small-molecule microarray, Alexa647 label, 635/667 nm fluorescence, artefact control for SMM control protein annotation, profiling panel (AID 1117). To be noted: alpha-BTX-A647 binding fluorescence, higher = more signal.
Sequence of Alpha-bungarotoxin (Bungarus multicinctus) (P60615 whole entry, looked up): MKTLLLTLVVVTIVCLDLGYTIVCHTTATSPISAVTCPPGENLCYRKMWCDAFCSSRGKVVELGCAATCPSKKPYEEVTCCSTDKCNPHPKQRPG
The target of the next test is Albumin (Bos taurus) (UniProt P02769). The experiment in a line: compounds binding labelled BSA control protein – biochemical, small-molecule microarray, Alexa647 label, 635/667 nm fluorescence, artefact control for SMM control protein annotation, profiling panel (AID 1118).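 Further: score merges 667 nm emission intensity and signal-to-noise per printed compound spot.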 Particulars: BSA-A647 binding, fluorescence 635 nm, higher = more signal.
Sequence of Albumin (Bos taurus) (P02769 whole entry, looked up): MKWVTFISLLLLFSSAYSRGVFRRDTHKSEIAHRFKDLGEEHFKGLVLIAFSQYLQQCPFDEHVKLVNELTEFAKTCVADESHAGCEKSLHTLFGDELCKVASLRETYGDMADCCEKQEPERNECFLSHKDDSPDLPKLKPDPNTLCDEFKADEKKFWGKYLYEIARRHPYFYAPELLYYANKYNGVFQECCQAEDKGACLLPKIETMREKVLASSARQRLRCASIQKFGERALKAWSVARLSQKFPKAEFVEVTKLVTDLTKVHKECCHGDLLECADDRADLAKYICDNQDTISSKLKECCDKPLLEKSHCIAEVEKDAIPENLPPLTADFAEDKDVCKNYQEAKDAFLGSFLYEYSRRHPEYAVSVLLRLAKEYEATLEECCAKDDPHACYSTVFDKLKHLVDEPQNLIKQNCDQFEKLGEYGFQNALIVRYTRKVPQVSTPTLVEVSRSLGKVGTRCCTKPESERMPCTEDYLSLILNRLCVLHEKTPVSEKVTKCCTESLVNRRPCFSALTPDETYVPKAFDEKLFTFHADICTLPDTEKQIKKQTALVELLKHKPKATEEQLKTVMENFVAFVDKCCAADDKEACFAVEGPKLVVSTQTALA
A short description of test [11]: probe aXIP binding to arrayed compounds – biochemical, NeuroSMM set, 635/667 nm fluorescence, primary screen (AID 1119).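 Further: probe is the protein aXip251-270 applied at 1 µg/mL to compound-printed slides; binding of probe to printed compounds measured as 667 nm fluorescence plus signal to noise.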 To be noted: small-molecule microarray, higher = more signal, called active from +8 up or from −8 down.
Test [12] is described as follows: probe aNOTCH3 binding on compound microarray – biochemical, small-molecule microarray, 635/667 nm fluorescence, primary screen (AID 1120).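 Further: probe is a biotin-tagged antibody raised against NOTCH3 rather than NOTCH3 protein; score merges spot fluorescence near 667 nm with spot signal to noise.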 To be noted: higher = more signal.
Test [13] can be described thus: probe aNOTCH2 binding on compound microarray – biochemical, small-molecule microarray, 635/667 nm fluorescence, primary screen (AID 1121).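 Further: score merges feature fluorescence read at 667 nm with its signal to noise.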 To be noted: higher = more signal.
In test [14] the target is Carbonic anhydrase 2 (Homo sapiens) (UniProt P00918). The experiment in a line: compounds binding carbonic anhydrase 2 – biochemical, small-molecule microarray, Alexa647-labelled CAII, profiling panel (AID 1122). To be noted: CAII-A647 binding fluorescence, higher = more signal.
Test [15] is described as follows: COS7 lysate on small-molecule microarray, probe aHis, 635 nm (AID 1123).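 Further: z-score combines 667nm fluorescence intensity with signal-to-noise per printed compound spot.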 Particulars: COS7 cell lysate, fluorescence, higher = more signal.
Test [16] in a line: probe aLAP1 signal on lysate-treated microarray – cell lysate, small-molecule microarray, COS7 lysate, primary screen (AID 1124).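 Further: lysate comes from COS7 cells expressing LAP1 and is applied at 0.3 µg/mL; score merges spot fluorescence near 667 nm with signal-to-noise over triplicate slides.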 Particulars: probe aLAP1, fluorescence, higher = more signal.
Another test concerns Sam68 (KHDRBS1). Description: compounds binding KHDRBS1 protein – biochemical, small-molecule microarray, 635 nm fluorescence, primary screen (AID 1125).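 Further: score merges 667 nm channel intensity with signal to noise over triplicate slides.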 Particulars: higher = more signal.
The test system of test [17] is Chordin-like protein 2 (CHRDL2). Description: compounds binding chordin-like 2 – biochemical, small-molecule microarray, 635 nm fluorescence, primary screen (AID 1126).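 Further: printed compound slides probed with Chrdl2 protein at 4 µg/mL for 1 h at 4 C; score merges 667 nm emission intensity with signal to noise over three replicate slides.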 Particulars: fluorescence 635 nm, higher = more signal.
For test [18], the target named is Concanavalin-A (Canavalia ensiformis) (UniProt P02866). The experiment in a line: compounds binding concanavalin A lectin – biochemical, small-molecule microarray, Alexa647 label, 635 nm, artefact control for SMM control protein annotation, primary screen (AID 1127).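 Further: z combines 667 nm emission intensity with signal-to-noise across three replicate slides.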 To be noted: ConA-A647 binding fluorescence, higher = more signal.
Sequence of Concanavalin-A (Canavalia ensiformis) (P02866 whole entry, looked up): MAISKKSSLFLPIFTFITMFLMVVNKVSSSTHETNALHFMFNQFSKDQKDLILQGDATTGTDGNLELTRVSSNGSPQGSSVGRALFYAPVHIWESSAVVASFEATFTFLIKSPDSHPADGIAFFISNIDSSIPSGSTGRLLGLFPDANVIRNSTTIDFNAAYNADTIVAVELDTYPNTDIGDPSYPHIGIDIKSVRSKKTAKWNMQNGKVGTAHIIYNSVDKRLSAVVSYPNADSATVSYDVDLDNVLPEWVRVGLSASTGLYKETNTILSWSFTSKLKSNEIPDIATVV

The source made the active and inactive calls.

In the case of `CCCC=C(CCC)[C@@H](NS(=O)(=O)c1ccc(-c2ccccc2)cc1)c1ccc(C(=O)OC)cc1`, the composite z-score in test [1] was 0.17; in test [3] it was 0.0185; in test [4], 0.601; in test [5], 0.581; in test [6] it was -0.104; in test [7] it was 0.0796. Further, the composite z-score was 0.119 in test [8]; 0.756 in test [9]; -0.214 in test [10]; -0.0722 with Albumin (Bos taurus); -0.0846 in test [12]; -0.0651 in [13]. Besides, the composite z-score in [14] was -0.291; in test [15] it was 0.257; in [16], 0.515; in the test with Sam68 (KHDRBS1), -0.829; in test [17] it was -0.705; in [18], 0.115. The z-score in test [2] is -1.35. In addition, in test [11], the composite Z-score is -0.682 (inactive).
Consider `CCCCCCc1nc(-c2cc(C)c(OC)c(C)c2)cc2c1[Si](C(C)C)(C(C)C)O[C@H]2c1ccccc1`, for which the composite z-score in test [1] was -0.57; in test [3] it was -0.607; in test [4] it was -0.482; in test [5] it was 0.244; in test [6] it was -0.197; in test [7], 0.0278. Further, the composite z-score in [8] is -0.0755; in test [9], -0.872; in [10] it was 0.117; with Albumin (Bos taurus), -0.0154; in test [12], -0.194; in test [13] it was -0.0191. Also, the composite z-score is -0.398 in [14]; -0.301 in [15]; -0.136 in [16]; -0.728 in the test with Sam68 (KHDRBS1); -0.182 in test [17]; -0.152 in test [18]. This molecule came in with a z-score in test [2] of 0.115. For the same molecule, the composite Z-score in [11] is -0.315 (inactive).
Turning to `CO[C@H]1COC(=O)[C@H](Cc2ccccc2)NC(=O)CC=C[C@@H](C)[C@H](OC)COC(=O)CC=C[C@@H]1C`, the composite z-score is 0.482 in test [1]; 1.11 in test [3]; -0.0075 in test [4]; -0.61 in test [5]; -0.134 in test [6]; 0.0022 in test [7]. Also, the composite z-score in test [8] was -0.0682; in test [9], 0.311; in test [10], 0.426; with Albumin (Bos taurus), -0.108; in test [12], 0.0319; in test [13], -0.0211. Further, the composite z-score in [14] is -0.142; in test [15], 0.199; in [16] it was -0.47; in the test with Sam68 (KHDRBS1), 0.588; in test [17], 0.53; in [18], 0.296. Besides, in test [2], the z-score stood at 0.401. For the same molecule, the composite Z-score in test [11] was -0.225 (inactive).
With `C[C@@H]1NC(=O)[C@H](Cc2ccccc2)NC(=O)[C@@]23C(=O)N[C@@H](Cc4ccccc4)C2[C@H](C)[C@@]2(C)O[C@H]2C3/C=C/C/C=C\CNC1=O` (stereo not given in full), the composite z-score is -2.69 in [1]; -0.122 in [3]; -0.472 in test [4]; -1.06 in [5]; -0.124 in test [6]; -0.0474 in test [7]. For the same molecule, the composite z-score in test [8] was -0.238; in test [9], 0.0403; in test [10], -0.576; with Albumin (Bos taurus), 0.0296; in test [12] it was -0.0996; in test [13] it was 0.364. The composite z-score in test [14] is 0.82; in [15] it was -0.741; in test [16], -0.634; with Sam68 (KHDRBS1) it was -0.276; in test [17], 0.399; in [18], -0.265. For the same molecule, in test [2], the z-score is -1.06. Further, the composite Z-score in [11] was 0.0437 (inactive).
For the molecule `C#CCNC(/C=C/c1ccccc1)CO` (stereo not given), the composite z-score was 0.105 in test [1]; 0.421 in test [3]; -0.0934 in test [4]; -0.448 in test [5]; -0.172 in test [6]; 0.0121 in [7]. Besides, the composite z-score in test [8] is -0.0784; in test [9], 0.296; in [10] it was 0.331; in the test with Albumin (Bos taurus), -0.086; in test [12], -0.104; in test [13], -0.115. Moreover, the composite z-score in test [14] was -0.152; in test [15] it was 0.14; in test [16] it was -0.0995; in the test on Sam68 (KHDRBS1), 0.134; in test [17], 0.3; in test [18] it was 0.262. In addition, the z-score in test [2] stood at 0.501. For the same molecule, in [11], the composite Z-score was 0.234 (inactive).
